Among the data in PubChem BioAssay (NCI) are growth values, retold here.

The panel holds about 83,000 compounds, 20% with a hit somewhere; the sample as a whole holds those more often.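 For each line, cells grew in 96-well plates with the test compound present at a single concentration for 48 hours.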 Calls of active or inactive are those of the source. How the source made its calls: active means growth percent below 10; inactive means the rest.

The test system of the first test is K-562 leukemia. The experiment in a line: NCI-60 one-dose screen, 48 h (100 = growth as untreated, 0 = no growth, -100 = all killed). Particulars: 10 µM unless noted.
With `COC(=O)c1cccc(NC2=C(Cl)C(=O)c3nc(C)ccc3C2=O)c1`, the growth is 6.34% (active).
Turning to `O=C1Nc2cc(Cl)ccc2/C1=C\c1ccc(OCc2ccccc2)cc1`, the growth is 93.1% (inactive).
As for `Cc1ccc(-c2csc(N/N=C/c3cccs3)n2)cc1`, the growth was 74.4% (inactive).
For `O=[N+]([O-])c1ccc(NC(=S)NNC(=S)Nc2ccc(Br)cc2)cc1`, the growth is 49.1% (inactive).

A further test deals with MALME-3M melanoma. Described as above. Particulars: 10 µM unless noted.
Turning to `NC(=O)n1c(=O)n(-c2cccc(C(F)(F)F)c2)c(=O)c2cc(-c3ccc(F)cc3F)ccc21`, the growth was -18.8% (active).
The same measure, in the same setting: the figure for `O=C1CSC(c2cn(-c3ccccc3)nc2-c2ccc(Cl)cc2)N1c1ccccc1` (stereo unspecified) is 115% (inactive); for `COc1ccc(/C=N/NC(=O)CSc2nc(-c3cnccn3)cc(-c3cccs3)c2C#N)cc1` it is 91.9% (inactive).
On the same count and under the same terms, the figure for `C#Cc1cc(OC)c(C(=O)Nc2ccc(F)cc2C(=O)Nc2cccc(S(=O)(=O)C(F)(F)F)c2)cn1` is -33.4% (active); for `CN1c2ccccc2Sc2cc(/C=N/Nc3ccnc4cc(Cl)ccc34)ccc21` it is 94.7% (inactive).
Still for that read-out and setting: the figure for `O=C(/C=C/c1cccc(F)c1)c1cccc(OCCCOc2cccc(C(=O)/C=C/c3cccc(F)c3)c2)c1` is 99.4% (inactive); for `CN1CCN(Cc2ccc(NC(=O)c3cncc(C#Cc4cnc(N)nc4)c3)cc2C(F)(F)F)CC1` it is -31.1% (active).
Consider `O=C(CSc1nc2ccccc2c(=O)n1-c1ccc(Cl)c(Cl)c1)Nc1ccc(S(=O)(=O)Nc2ccc(Cl)nn2)cc1`, for which the growth is 98.5% (inactive).
The same measure, in the same setting: as for `Cc1[nH]c(C(=O)Nc2ccc(C(N)=O)cc2N2CCOC(C)C2)c(Cl)c1Cl` (stereo unspecified), the figure is 99.1% (inactive); as for `N#Cc1nc(-c2ccccc2)oc1N1CCC(C2(C(F)(F)F)N=N2)CC1`, 102% (inactive).
The same measure, in the same setting: the figure for `C/C(=C(\c1ccc(O)cc1)c1ccc(OCCN2CCCCCC2)cc1)c1ccc(Cl)cc1` is -80.3% (active); for `COc1ccc(C(=O)c2c(N)c(C#N)cn2-c2ccc(Cl)cc2Cl)cc1` it is 96.9% (inactive); for `C#C[C@]1(O)CC[C@H]2[C@@H]3CC=C4c5sc(Nc6cccc(F)c6)nc5CC[C@]4(C)[C@H]3CC[C@@]21C` it is 38.3% (inactive).
Still for that read-out and setting: as for `C[C@@H]1OCC2(CCN(c3cnc(C(=O)Nc4cc(F)cc5cccnc45)cn3)CC2)[C@@H]1N`, the figure is 53.1% (inactive); as for `Cn1c(SCC(=O)c2ccc(F)cc2)nc2ccccc2c1=O`, 109% (inactive); as for `O=C(CCCCCC/C=C\c1csc(Br)n1)NO`, 66.7% (inactive).
`COc1ccc(-c2cc(-c3ccc(N4CCOCC4)cc3)n3c(n2)nc2ccccc23)cc1OC`: the growth is 93.3% (inactive).
For `CN(C)c1cccc2c(S(=O)(=O)Nc3cccc(-c4csc(NC(=O)CCCCCN5CCN(CCO)CC5)n4)c3)cccc12`, the growth is 55.9% (inactive).
As to `O=c1nc(Nc2ccc([N+](=O)[O-])cc2O)sc2ccccc12`, the growth is 30.7% (inactive).
Same read-out and setting: as for `CCc1cc(OC(=O)N2CCC(N3CCCCC3)CC2)ccc1Nc1cc(-c2ccc(-n3cccn3)cc2)[nH]n1`, the figure is -6.02% (active); as for `COc1ccc(-c2c(C(N)=O)c(N)n(Cc3nc4ccccc4[nH]3)c(=O)c2C#N)c(OC)c1`, 93.2% (inactive); as for `CCOC(=O)Nc1ccc2c(ccn2C(=O)c2cccc(F)c2)c1`, 61.7% (inactive).
Consider `CN(C)CCCOc1ccc(C(=C(c2ccccc2)C2CCCC2)c2ccc(OCCCN(C)C)cc2)cc1`, for which the growth was -89.6% (active).
Same read-out and setting: the figure for `CN1CCC[C@]2(C)[C@H]3CC[C@@H]4[C@@H]5[C@H]6OC[C@@]5(CCC6(C)C)CC[C@@]4(C)[C@]3(C)CC[C@H]2C1(C)C` is 89.1% (inactive).
The same measure, in the same setting: the figure for `CNC(=O)c1cc(-c2ccc(NC(=S)Nc3cccc(C(F)(F)F)c3)cc2)nc2cccnc12` is 112% (inactive); for `CC1(C)C=Cc2cc(/C(N)=N/C(N)=N/c3nc4ccccc4s3)ccc2O1` it is 104% (inactive); for `C#Cc1cc(C(=O)Nc2ccc(CNCCN3CCOCC3)c(C(F)(F)F)c2)ccc1C` it is 92.1% (inactive).
The same measure, in the same setting: the figure for `CC(C)(O)c1cncc(-c2ccc3ncc(C#N)c(N4CCc5cc(F)c(Cl)cc54)c3c2)c1` is -12.8% (active).
For the compound `CN1CCN(Cc2ccc(/C=N/Nc3ccnc4cc(Cl)ccc34)cc2)CC1`, the growth was 94.5% (inactive).
On the same count and under the same terms, as for `Cc1ccc(C(=O)CSc2nnc(-c3ccc(-c4ccc(Cl)cc4)nc3C)o2)cc1`, the figure is 96.1% (inactive).
Still for that read-out and setting: the figure for `Cc1ccccc1N1CCN(C2=C(Cl)C(=O)c3ncccc3C2=O)CC1` is -14.5% (active); for `O=C1Nc2ccccc2/C1=C/c1ccc(OCC(=O)c2ccccc2)cc1` it is 98.4% (inactive).
